According to PubChem BioAssay (EPA / NIEHS):
Records with an inconclusive call do not appear. The source made the active and inactive calls. The calls were made as follows: active = hit-call score of the fitted dose curve at least 0.9, where 1 is the maximum; inconclusive = response in the unintended direction; inactive = score below 0.9.

Assays:
[1] = target: human Peroxisome Proliferator-activated Receptor alpha (PPARa), PPARA (gene 5465) (UniProt Q07869); assay: ATG_PPARa_TRANS: Attagene TRANS-FACTORIAL HepG2 Assay for human Peroxisome Proliferator-activated Receptor alpha (PPARa) (AID 2283001);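 as to AC50: potency for gain of reporter signal over DMSO so agonist or activator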
Procedure, shortened: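 Measures transcriptional activity of an exogenous chimeric PPARa-Gal4 protein in transiently transfected HepG2 cells after 24 h dosing. Reporter mRNA quantified via RT-PCR and capillary electrophoresis; DMSO served as negative control.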

[2] = target: human Peroxisome Proliferator-activated Receptor delta (PPARd), PPARD (gene 5467) (UniProt Q03181); assay: ATG_PPARd_TRANS: Attagene TRANS-FACTORIAL HepG2 Assay for human Peroxisome Proliferator-activated Receptor delta (PPARd) (AID 2283002)
Procedure, shortened: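 Fluorescence from capillary electrophoresis of labelled RT-PCR reporter fragments gives the signal; DMSO sets baseline. Cells: HepG2 transiently carrying GAL4-UAS reporter units plus chimeric nuclear receptor-Gal4 proteins, exposed to chemicals for 24 h.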

[3] = target: Peroxisome proliferator-activated receptor gamma (Homo sapiens) (UniProt P37231); assay: ATG_PPARg_TRANS: Attagene TRANS-FACTORIAL HepG2 Assay for human Peroxisome Proliferator-activated Receptor-gamma (PPARg) (AID 2283007)
Procedure, shortened: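 Endpoint reflects upward reporter mRNA change versus DMSO controls. Setup: transiently transfected HepG2, GAL4-UAS reporters driven by chimeric NR-Gal4, 24 h incubation, RT-PCR with capillary electrophoresis read-out.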

[4] = target: Nuclear receptor subfamily 1 group I member 2 (Homo sapiens) (UniProt O75469); assay: ATG_PXR_TRANS: Attagene TRANS-FACTORIAL HepG2 Assay for human Pregnane X Receptor (PXR) (AID 2283008)
Procedure, shortened: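 Fluorescence intensity of FAM-labelled, HpaI-digested reporter amplicons, separated by capillary electrophoresis, quantifies induction. HepG2 cells with PXR-Gal4 trans-reporter system were exposed 24 h; DMSO defines baseline.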

[5] = target: Retinoic acid receptor RXR-alpha (Homo sapiens) (UniProt P19793); assay: ATG_RXRa_TRANS: Attagene TRANS-FACTORIAL HepG2 Assay for human Retinoid X Receptor alpha (RXRa) (AID 2283012)
Procedure, shortened: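 HepG2 cells transiently transfected with multiplexed GAL4-UAS reporter units and chimeric NR-GAL4 fusions, dosed 24 h. Reporter mRNA measured by RT-PCR, FAM labelling, HpaI digestion and capillary electrophoresis; gain-of-signal fitted relative to DMSO baseline.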

[6] = target: human Retinoid X Receptor beta (RXRb), RXRB (gene 6257) (UniProt P28702); assay: ATG_RXRb_TRANS: Attagene TRANS-FACTORIAL HepG2 Assay for human Retinoid X Receptor beta (RXRb) (AID 2283013)
Procedure, shortened: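 HepG2 cells transiently transfected with multiplexed reporter units driven by GAL4-UAS and exogenous chimeric NR-Gal4 proteins; treated 24 h. Reporter mRNA measured by RT-PCR, 6-FAM labelling and capillary electrophoresis; gain-of-signal fitted versus DMSO baseline.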

[7] = target: human Thyroid Receptor alpha (THRa1), THRA (gene 7067) (UniProt P10827); assay: ATG_THRa1_TRANS: Attagene TRANS-FACTORIAL HepG2 Assay for human Thyroid Receptor alpha (THRa1) (AID 2283014)
Procedure, shortened: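 Measured here is mRNA from a GAL4-UAS reporter in transfected HepG2 cells carrying a Gal4-fused receptor, 24 h post-dose. DMSO served as negative control and baseline.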

[8] = target: human Retinoic Acid Receptor gamma (RARg), RARG (gene 5916) (UniProt P13631); assay: ATG_RARg_TRANS: Attagene TRANS-FACTORIAL HepG2 Assay for human Retinoic Acid Receptor gamma (RARg) (AID 2283009)
Procedure, shortened: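 HepG2 cells transiently transfected with multiplexed reporter units expressing chimeric RARg-GAL4 and GAL4-UAS-driven reporters; 24 h compound exposure. Reporter mRNA quantified by RT-PCR with fluorescent labelling and capillary electrophoresis; gain-of-signal fitted relative to DMSO baseline.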

[9] = target: human RAR-related Orphan Receptor gamma (RORg), RORC (gene 6097) (UniProt P51449); assay: ATG_RORg_TRANS: Attagene TRANS-FACTORIAL HepG2 Assay for human RAR-related Orphan Receptor gamma (RORg) (AID 2283011)
Procedure, shortened: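 Chimeric RORg-Gal4 transactivation in transfected HepG2; 24 h exposure; RT-PCR/capillary electrophoresis readout of reporter mRNA, DMSO baseline.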

[10] = target: human Retinoic Acid Receptor beta (RARb), RARB (gene 5915) (UniProt P10826); assay: ATG_RARb_TRANS: Attagene TRANS-FACTORIAL HepG2 Assay for human Retinoic Acid Receptor beta (AID 2283004)
Procedure, shortened: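 Fluorescent capillary-electrophoresis detection of GAL4-UAS reporter mRNA defines the endpoint, with induction over DMSO-treated wells scored as activity. Transiently transfected human hepatoma HepG2 cells expressing exogenous NR–Gal4 proteins are exposed to test chemicals for 24 h.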

[11] = target: human RAR-related Orphan Receptor beta (RORb), RORB (gene 6096) (UniProt Q92753); assay: ATG_RORb_TRANS: Attagene TRANS-FACTORIAL HepG2 Assay for human RAR-related Orphan Receptor beta (RORb) (AID 2283010)
Procedure, shortened: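 HepG2 cells were transiently transfected with multiplexed GAL4-UAS reporter units expressing chimeric nuclear receptor–GAL4 proteins, then dosed for 24 h. Reporter mRNA was quantified by RT-PCR with fluorescent labelling and capillary electrophoresis; gain of signal was fitted relative to DMSO.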

[12] = target: Retinoic acid receptor alpha (Homo sapiens) (UniProt P10276); assay: ATG_RARa_TRANS: Attagene TRANS-FACTORIAL HepG2 Assay for human Retinoic Acid Receptor alpha (RARa) (AID 2283005)
Procedure, shortened: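 HepG2 transiently transfected with multiplex GAL4-UAS reporter units including a human RARa–GAL4 chimera; 24 h compound exposure. Reporter mRNA quantified by RT-PCR, 6-FAM labeling and capillary electrophoresis; gain of signal versus DMSO.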

Measured: AC50

Retinoic acid receptor RXR-alpha (Homo sapiens), sequence (P19793 whole entry, looked up, the tested form may be a part): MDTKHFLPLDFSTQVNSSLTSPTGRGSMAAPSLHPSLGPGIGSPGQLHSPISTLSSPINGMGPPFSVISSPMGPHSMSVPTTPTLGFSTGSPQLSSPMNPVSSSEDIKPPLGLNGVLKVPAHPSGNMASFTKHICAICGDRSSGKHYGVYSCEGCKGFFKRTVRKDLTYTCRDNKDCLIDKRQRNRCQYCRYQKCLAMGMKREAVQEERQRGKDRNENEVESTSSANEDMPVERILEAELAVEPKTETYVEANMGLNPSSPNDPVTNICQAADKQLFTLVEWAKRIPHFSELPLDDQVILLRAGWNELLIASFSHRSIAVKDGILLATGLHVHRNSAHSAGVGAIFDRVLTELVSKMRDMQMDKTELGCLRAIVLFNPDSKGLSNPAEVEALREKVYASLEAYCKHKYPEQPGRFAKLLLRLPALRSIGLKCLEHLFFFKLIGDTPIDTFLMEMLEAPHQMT
human Retinoid X Receptor beta (RXRb), RXRB (gene 6257), sequence (P28702 whole entry, looked up, the tested form may be a part): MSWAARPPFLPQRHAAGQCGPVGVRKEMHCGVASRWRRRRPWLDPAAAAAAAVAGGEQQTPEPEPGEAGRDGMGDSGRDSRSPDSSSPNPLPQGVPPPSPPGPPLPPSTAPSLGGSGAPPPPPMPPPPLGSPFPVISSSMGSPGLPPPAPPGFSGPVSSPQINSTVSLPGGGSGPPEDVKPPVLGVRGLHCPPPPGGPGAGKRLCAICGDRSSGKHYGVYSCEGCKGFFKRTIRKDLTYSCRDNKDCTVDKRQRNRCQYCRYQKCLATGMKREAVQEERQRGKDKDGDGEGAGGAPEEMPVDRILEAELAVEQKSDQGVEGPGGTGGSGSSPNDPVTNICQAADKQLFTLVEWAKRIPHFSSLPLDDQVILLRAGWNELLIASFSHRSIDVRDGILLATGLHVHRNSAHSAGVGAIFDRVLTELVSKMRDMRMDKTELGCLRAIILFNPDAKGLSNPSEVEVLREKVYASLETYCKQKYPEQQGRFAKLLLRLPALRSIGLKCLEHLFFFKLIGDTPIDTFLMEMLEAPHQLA
human RAR-related Orphan Receptor gamma (RORg), RORC (gene 6097), sequence (P51449 whole entry, looked up, the tested form may be a part): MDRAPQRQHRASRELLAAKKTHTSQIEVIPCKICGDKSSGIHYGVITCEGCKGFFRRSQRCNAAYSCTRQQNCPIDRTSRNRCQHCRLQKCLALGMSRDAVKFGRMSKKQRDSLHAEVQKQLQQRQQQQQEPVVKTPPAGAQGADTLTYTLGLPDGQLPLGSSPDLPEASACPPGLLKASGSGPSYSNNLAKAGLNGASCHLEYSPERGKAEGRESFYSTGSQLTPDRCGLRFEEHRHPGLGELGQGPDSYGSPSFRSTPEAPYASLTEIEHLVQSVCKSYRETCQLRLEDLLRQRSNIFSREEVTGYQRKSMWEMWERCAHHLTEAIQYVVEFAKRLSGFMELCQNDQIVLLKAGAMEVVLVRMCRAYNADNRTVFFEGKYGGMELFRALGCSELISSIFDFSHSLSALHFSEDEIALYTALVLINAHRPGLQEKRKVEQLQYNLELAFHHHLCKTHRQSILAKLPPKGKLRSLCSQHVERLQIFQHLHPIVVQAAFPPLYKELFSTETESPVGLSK
human Peroxisome Proliferator-activated Receptor delta (PPARd), PPARD (gene 5467), sequence (Q03181 whole entry, looked up, the tested form may be a part): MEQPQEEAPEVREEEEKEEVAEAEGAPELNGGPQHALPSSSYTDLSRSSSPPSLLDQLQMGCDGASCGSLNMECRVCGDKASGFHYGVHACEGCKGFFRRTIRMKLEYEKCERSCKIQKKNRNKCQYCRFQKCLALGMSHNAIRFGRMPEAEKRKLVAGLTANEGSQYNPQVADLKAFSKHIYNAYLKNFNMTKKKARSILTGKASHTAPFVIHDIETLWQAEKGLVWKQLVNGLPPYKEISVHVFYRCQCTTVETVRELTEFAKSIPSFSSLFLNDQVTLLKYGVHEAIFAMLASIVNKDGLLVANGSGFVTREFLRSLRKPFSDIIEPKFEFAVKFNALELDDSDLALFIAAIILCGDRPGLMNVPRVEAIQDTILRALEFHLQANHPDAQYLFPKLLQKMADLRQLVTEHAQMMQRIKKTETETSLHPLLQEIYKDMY
human Peroxisome Proliferator-activated Receptor alpha (PPARa), PPARA (gene 5465), sequence (Q07869 whole entry, looked up, the tested form may be a part): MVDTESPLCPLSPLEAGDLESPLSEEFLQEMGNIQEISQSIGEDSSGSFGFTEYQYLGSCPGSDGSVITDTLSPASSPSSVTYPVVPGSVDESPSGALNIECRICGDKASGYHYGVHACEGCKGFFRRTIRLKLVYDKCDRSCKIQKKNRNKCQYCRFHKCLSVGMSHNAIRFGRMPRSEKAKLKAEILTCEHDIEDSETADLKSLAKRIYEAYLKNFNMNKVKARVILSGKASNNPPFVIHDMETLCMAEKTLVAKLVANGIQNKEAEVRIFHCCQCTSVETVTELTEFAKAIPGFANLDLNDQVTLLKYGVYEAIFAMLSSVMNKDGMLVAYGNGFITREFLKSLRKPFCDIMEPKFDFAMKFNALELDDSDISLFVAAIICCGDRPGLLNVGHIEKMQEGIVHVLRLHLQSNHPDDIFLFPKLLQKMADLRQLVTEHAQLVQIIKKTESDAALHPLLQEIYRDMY
Retinoic acid receptor alpha (Homo sapiens), sequence (P10276 whole entry, looked up, the tested form may be a part): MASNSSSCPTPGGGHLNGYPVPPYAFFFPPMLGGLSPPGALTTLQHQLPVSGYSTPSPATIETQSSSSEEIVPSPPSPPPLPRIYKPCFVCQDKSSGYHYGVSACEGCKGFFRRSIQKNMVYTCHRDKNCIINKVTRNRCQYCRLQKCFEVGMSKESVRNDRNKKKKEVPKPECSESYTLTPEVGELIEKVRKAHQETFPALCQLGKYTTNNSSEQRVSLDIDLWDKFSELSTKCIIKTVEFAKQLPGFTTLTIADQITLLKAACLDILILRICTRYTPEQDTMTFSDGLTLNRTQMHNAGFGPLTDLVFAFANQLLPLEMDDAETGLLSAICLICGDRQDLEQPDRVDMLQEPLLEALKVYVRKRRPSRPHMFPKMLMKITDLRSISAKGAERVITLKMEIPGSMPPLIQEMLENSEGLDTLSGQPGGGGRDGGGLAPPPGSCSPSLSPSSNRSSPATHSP
Peroxisome proliferator-activated receptor gamma (Homo sapiens), sequence (P37231 whole entry, looked up, the tested form may be a part): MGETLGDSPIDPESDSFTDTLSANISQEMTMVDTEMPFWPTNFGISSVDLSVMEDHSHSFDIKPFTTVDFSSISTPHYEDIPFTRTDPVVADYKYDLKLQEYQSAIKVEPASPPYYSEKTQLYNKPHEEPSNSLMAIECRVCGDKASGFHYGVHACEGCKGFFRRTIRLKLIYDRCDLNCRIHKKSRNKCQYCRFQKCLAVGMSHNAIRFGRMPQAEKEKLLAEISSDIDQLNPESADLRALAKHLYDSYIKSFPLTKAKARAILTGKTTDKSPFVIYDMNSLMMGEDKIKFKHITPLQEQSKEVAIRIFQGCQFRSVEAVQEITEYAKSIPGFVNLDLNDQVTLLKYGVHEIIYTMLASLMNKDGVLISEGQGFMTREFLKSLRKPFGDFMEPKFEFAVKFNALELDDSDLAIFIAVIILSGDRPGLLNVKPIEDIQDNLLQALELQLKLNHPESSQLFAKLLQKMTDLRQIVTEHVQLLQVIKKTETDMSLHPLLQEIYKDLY
human Thyroid Receptor alpha (THRa1), THRA (gene 7067), sequence (P10827 whole entry, looked up, the tested form may be a part): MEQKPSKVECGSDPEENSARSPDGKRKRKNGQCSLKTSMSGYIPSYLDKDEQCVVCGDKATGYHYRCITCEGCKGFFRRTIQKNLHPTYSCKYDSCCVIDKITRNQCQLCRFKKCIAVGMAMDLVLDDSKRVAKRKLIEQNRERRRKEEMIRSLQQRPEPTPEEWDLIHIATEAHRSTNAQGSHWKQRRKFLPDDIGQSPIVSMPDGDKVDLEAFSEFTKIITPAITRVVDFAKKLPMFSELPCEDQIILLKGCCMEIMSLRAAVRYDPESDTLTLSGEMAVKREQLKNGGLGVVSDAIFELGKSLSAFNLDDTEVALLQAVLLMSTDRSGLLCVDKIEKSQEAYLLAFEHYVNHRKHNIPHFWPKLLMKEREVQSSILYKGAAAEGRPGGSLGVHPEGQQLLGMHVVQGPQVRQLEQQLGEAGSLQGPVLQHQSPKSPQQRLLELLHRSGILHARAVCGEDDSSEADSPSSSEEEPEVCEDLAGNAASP
human Retinoic Acid Receptor gamma (RARg), RARG (gene 5916), sequence (P13631 whole entry, looked up, the tested form may be a part): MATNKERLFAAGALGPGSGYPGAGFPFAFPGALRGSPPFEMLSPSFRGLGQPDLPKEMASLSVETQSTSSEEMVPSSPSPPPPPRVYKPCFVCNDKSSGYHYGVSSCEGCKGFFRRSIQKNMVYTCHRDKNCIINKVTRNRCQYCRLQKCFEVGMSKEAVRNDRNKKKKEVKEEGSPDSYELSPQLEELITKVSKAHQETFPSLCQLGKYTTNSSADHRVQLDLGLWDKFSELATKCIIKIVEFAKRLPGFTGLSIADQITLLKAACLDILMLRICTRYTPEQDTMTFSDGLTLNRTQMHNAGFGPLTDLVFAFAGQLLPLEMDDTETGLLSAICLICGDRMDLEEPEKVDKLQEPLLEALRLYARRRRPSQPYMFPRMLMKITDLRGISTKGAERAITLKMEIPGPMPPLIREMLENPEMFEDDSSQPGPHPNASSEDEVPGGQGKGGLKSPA
human Retinoic Acid Receptor beta (RARb), RARB (gene 5915), sequence (P10826 whole entry, looked up, the tested form may be a part): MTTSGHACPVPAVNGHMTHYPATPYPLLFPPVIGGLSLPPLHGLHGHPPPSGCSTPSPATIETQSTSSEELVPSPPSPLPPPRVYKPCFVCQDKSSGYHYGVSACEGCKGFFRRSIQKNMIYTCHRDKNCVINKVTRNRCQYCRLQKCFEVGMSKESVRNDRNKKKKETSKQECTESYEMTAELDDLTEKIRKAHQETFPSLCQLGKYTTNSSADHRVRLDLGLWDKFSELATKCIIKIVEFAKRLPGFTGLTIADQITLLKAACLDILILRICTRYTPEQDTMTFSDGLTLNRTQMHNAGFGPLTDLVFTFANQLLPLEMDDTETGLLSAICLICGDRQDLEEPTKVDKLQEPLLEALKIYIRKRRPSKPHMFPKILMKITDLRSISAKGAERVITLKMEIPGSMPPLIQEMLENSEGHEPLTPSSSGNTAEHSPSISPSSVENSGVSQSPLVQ

CCCCOC(=O)CCC(C)=O
inactive: [1] | [2] | [3] | [4] | [5] | [6] | [7]

Cc1cc(C)c(C=O)c(C)c1
active: [4] 7.01 µM
not listed: [5] | [10] | [11] | [12]
inactive: all other assays above

CC(=O)OCc1ccccc1
not listed: [7] | [8] | [9] | [12]
inactive: all other assays above

Clc1cccnc1
inactive: [1] | [2] | [10] | [12] | [8] | [9] | [7]

CC1OC(=O)C(C)OC1=O (centres undefined)
inactive: [1] | [2] | [10] | [3] | [4] | [11]

Oc1ccc(-c2ccccc2)c(Cl)c1
inactive: [2] | [8] | [7]
active: [1] 41.1 µM | [3] 39.9 µM

Cc1ccc2c(c1)CCCN2
not listed: [7] | [8] | [9] | [12]
inactive: all other assays above

O=C(OCCc1ccccc1)c1ccccc1
inactive: [1] | [2] | [10] | [8] | [9] | [6]

CC1=CC(C)C(C=O)CC1 (centres undefined)
not listed: [4] | [5] | [7]
inactive: all other assays above

CCCC1CCCC(=O)O1 (centres undefined)
active: [3] 23.4 µM
not listed: [8] | [9] | [11] | [12]
inactive: all other assays above

CC(=O)OCCc1ccccc1
inactive: [1] | [2] | [10] | [6] | [7]

CCC(C)N (centres undefined)
inactive: [1] | [2] | [10] | [3] | [6]

CCC(C)C(=O)OC (centres undefined)
not listed: [4] | [7] | [8]
inactive: all other assays above

CCN(CC)c1cccc(C)c1
not listed: [3] | [5] | [7] | [11]
inactive: all other assays above

CC(C)COC(=O)CC(C(=O)OCC(C)C)S(=O)(=O)O (centres undefined)
inactive: [1] | [2] | [10] | [12] | [6]
active: [3] 66.8 µM | [4] 36.2 µM

Cc1c[nH]c(=O)[nH]c1=O
not listed: [3] | [9] | [10] | [11]
inactive: all other assays above

C=CC(=O)O[C@H]1C[C@@H]2CC[C@@]1(C)C2(C)C
active: [4] 26.6 µM
not listed: [8] | [9] | [10] | [12]
inactive: all other assays above

CC1(C)CCC[C@]2(C)[C@H]3CC(=O)O[C@]3(C)CC[C@@H]12
active: [4] 6.22 µM
not listed: [7] | [9] | [10] | [11]
inactive: all other assays above

CCOB(OCC)OCC
inactive: [1] | [2] | [10] | [12] | [3] | [6] | [7]

CCOC(=O)c1ccc(C)cc1
inactive: [1] | [2] | [3] | [8] | [6]

O=S(=O)(O)c1ccc(Nc2nc(Nc3ccc(C=Cc4ccc(Nc5nc(Nc6ccc(S(=O)(=O)O)cc6)nc(N(CCO)CCO)n5)cc4S(=O)(=O)O)c(S(=O)(=O)O)c3)nc(N(CCO)CCO)n2)cc1
inactive: [1] | [2] | [12] | [3] | [9] | [5] | [6]

CCC1COC(=O)O1 (centres undefined)
active: [6] 70.1 µM
not listed: [7] | [8] | [12]
inactive: all other assays above

Cc1ccc(C)c(OCCCC(C)(C)C(=O)O)c1
active: [1] 37.4 µM | [4] 20.7 µM
not listed: [3] | [7] | [12]
inactive: all other assays above

C=CCOC(=O)c1ccc(C(=O)OCC=C)c(C(=O)OCC=C)c1
inactive: [2] | [4] | [6] | [7]
active: [1] 8.92 µM | [3] 27.7 µM

COC(C=C(C)CCC=C(C)C)OC
active: [3] 57.2 µM
inactive: [1] | [2] | [9] | [5] | [6]

C=C[C@@]1(C)CC(=O)[C@]2(O)[C@@]3(C)[C@@H](O)CCC(C)(C)[C@@H]3[C@H](O)[C@H](OC(C)=O)[C@@]2(C)O1
active: [1] 3.28 µM | [3] 3.2 µM | [5] 26.9 µM | [6] 3.64 µM | [7] 33.4 µM
not listed: [4] | [9]
inactive: all other assays above

CCCCC/C=C\C/C=C\CCCCCCCC(=O)O
active: [1] 28.9 µM | [3] 11.9 µM
inactive: [2] | [4]

CC(C)c1ccc2ncccc2c1
active: [4] 21.4 µM
not listed: [3] | [5] | [9] | [11]
inactive: all other assays above

CO[Si](CCCS)(OC)OC
not listed: [8] | [9] | [10] | [12]
inactive: all other assays above

O=c1c(O)c(-c2ccc(O)cc2O)oc2cc(O)cc(O)c12
not listed: [8] | [11]
inactive: all other assays above
